Screening data from PubChem.
APP transl inh: inhibitors of APP translation via 5'UTR reporter, primary screen, APP 5'UTR luciferase, SH-SY5Y cells. inhibition, % at 2 µM. actives 0.82% (n = 190,000). SH-SY5Y APP 5'UTR-luciferase reporter, luminescence;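 active means inhibition above a set limit, derived from the sample mean plus 3 SD, cut at about 45% in these data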
BaF3 tox: parental Ba/F3 cell viability inhibition, counter-screen for JAK2V617F inhibitor project, murine pro-B, CellTiter-Glo luminescence. CellTiter-Glo ATP luminescence. inhibition, % at 5.6 µM. actives 1.1% (n = 220,000). AID 1486, 2009;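 active means inhibition above a per-campaign cutoff, the mean inhibition of all tested compounds plus 3 SD, cut at about 27% in these data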;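 further: 0% = DMSO wells and 100% = JAK Inhibitor I control wells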
aSyn UTR inh: MLPCN primary screen, SNCA 5' untranslated region; alpha-synuclein 5'UTR reporter, inhibitor activity; inhibition, % (tested at 7.5 µM); actives 0.82% (n = 300,000); in the data active means inhibition above about 60%;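 further: H4 neuroglioblastoma cells stably carrying SNCA 5'UTR luciferase fusion; 0% = DMSO wells and 100% = positive control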
IEC-6 tox: cytotoxicity in IEC-6 intestinal epithelial cells, primary screen, cytotoxicity control for KLF5 inhibitor project, cell-based, luminescence. IEC-6 cytotoxicity, luminescence viability. actives 0.78% (n = 290,000). inhibition, % at 5 µM. AID 1825, 2009; in the data active means inhibition above about 22%;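 further: 0% = plate median of test compound wells and 100% = cytotoxic reference compound wells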
KLF5 inhibitor: KLF5 expression inhibitors, primary screen, DLD-1 cells, luminescence. DLD-1 KLF5 promoter-luciferase reporter. inhibition, % at 5 µM. actives 0.23% (n = 290,000). AID 1700, 2009;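 active means inhibition above a per-plate limit of that plate's mean compound inhibition plus 3 SD, cut at about 60% in these data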;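 further: 0% = DMSO wells and 100% = LY294002 at 200 µM; higher means less KLF5 promoter-driven luciferase light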
Ba/F3 V617F tox: reduced viability of JAK2V617F-dependent Ba/F3 cells, primary screen, JAK2V617F inhibitor project, cell-based, Ba/F3 EpoR-JAK2V617F, luminescence; actives 1.1% (n = 220,000); AID 1446, 2008; ATP luminescence; inhibition, % at 5.6 µM;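 active means inhibition above the campaign mean plus 3 SD over all tested compounds, cut at about 24% in these data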;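 further: cytokine-independent growth of Ba/F3 cells driven by EpoR plus mutant JAK2; 0% = DMSO-treated cells and 100% = JAK inhibitor I control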
The depositor's hits bear a star; x = not tested or not shown. In the library only some 2.2% were active in any assay of this set; here they are far more common.

SMILES | APP transl inh | BaF3 tox | aSyn UTR inh | IEC-6 tox | KLF5 inhibitor | Ba/F3 V617F tox
Nc1nc2ccccc2n1/N=C/c1ccc([N+](=O)[O-])s1 | 24 | 4 | 83* | -6 | 5 | 2
CCN(CC)c1nc(-c2cccc(OC)c2O)nc2ccccc12 | 52* | 4 | 9 | 2 | -5 | -2
O=C(N1CCN(c2ccccn2)CC1)N1c2ccccc2Sc2ccccc21 | 94* | 76* | 3 | 17 | 19 | 71*
COc1ccc(C(=O)Nc2ccc(N3CCN(C(=O)c4ccccc4)CC3)cc2)cc1[N+](=O)[O-] | -3 | 15 | 3 | 1 | -44 | 8
COC(=O)CN(C#N)c1nc(NC(C)C)nc(OC)n1 | 6 | 32* | 4 | -9 | -37 | 41*
C=CC[n+]1ccn(-c2nc3ccccc3nc2[N-]S(=O)(=O)c2cccs2)c1 | x | 86* | -23 | -1 | -20 | 92*
Cc1ccccc1NC1=C/C(=N\S(=O)(=O)c2ccc(C(=O)O)cc2)c2ccccc2C1=O | x | x | -69 | 16 | -17 | x
COc1cccc(-c2nc(-c3ccccn3)no2)c1 | -35 | 7 | 104* | -10 | 26 | 5
CCn1c2ccccc2c2cc(/C=N/NC(=O)c3ccccc3C)ccc21 | 79* | 10 | 0 | 4 | -17 | 2
Cc1ccc2nccc(C(=O)N3CCCC(Nc4ccc(F)cc4)C3)c2c1 (configuration not stated) | x | x | 10 | 3 | -4 | x
O=C(C[n+]1cc(-c2ccccc2)n2c1CCC2)OCc1ccccc1 | -1 | 3 | 10 | 5 | -18 | 1
Nc1cc(=O)[nH]c(SCCSc2ccccc2F)n1 | x | x | 67* | -1 | -25 | x
C=C[C@@]1(C)CC(=O)[C@]2(O)[C@@]3(C)[C@@H](O)CCC(C)(C)[C@@H]3[C@H](O)[C@H](OC(C)=O)[C@@]2(C)O1 | x | x | 72* | x | x | x
CCOc1ccc(NC(=O)C2CSC(c3ccncc3)=N2)cc1 (configuration not stated) | 46* | 7 | -25 | 8 | 18 | 2
CC(/C=N/NC(=O)c1cc(-c2ccccc2)nc2ccccc12)=C\c1ccco1 | 85* | 4 | -6 | 4 | -6 | -5
COc1ccc(-n2c(O)c(/C=N/Nc3nc(C)cc(C)n3)c3ccccc3c2=O)cc1OC | 33 | -3 | 120* | -3 | 1 | -3
O=C(/C=C/c1cccs1)NC(=S)NNC(=O)c1ccccc1O | 18 | 54* | 103* | -4 | 2 | 94*
COc1ccc(NC(=O)C(CC(=O)O)Cc2ccc(Cl)cc2)cc1 (configuration not stated) | x | x | 4 | 0 | -34 | x
CC(C)CC(NC(=O)C(COCc1ccccc1)NC(=O)OC(C)(C)C)C(=O)NN (configuration not stated) | 7 | -1 | 5 | 2 | -16 | 4
Cc1cc(C)n(CC(=O)NC2CCCCC2C)c(=O)c1C#N (configuration not stated) | x | x | -3 | x | x | x
COc1cccc(OCC(O)CN2CCN(C)CC2)c1 (configuration not stated) | x | x | -2 | 1 | -20 | x
O=[N+]([O-])c1ccc(Sc2cccc[n+]2[O-])c2nonc12 | x | 105* | 85* | 100* | 13 | 99*
O=C(Nc1ncc(Cc2ccc(SC(F)F)cc2)s1)c1ccc(OC(F)F)cc1 | 94* | 3 | -129 | 5 | 0 | -4
O=C(C[N+]1(CC#Cc2ccccc2)CCOCC1)c1ccccc1 | 5 | 0 | -39 | 9 | -9 | 3
O=C(N/N=C\c1cc(Br)ccc1O)c1ccc(S(=O)(=O)N2CCCCC2)cc1 | 69* | 0 | 110* | 0 | -1 | -4
SMILES | APP transl inh | BaF3 tox | aSyn UTR inh | IEC-6 tox | KLF5 inhibitor | Ba/F3 V617F tox
O=C(c1cc([N+](=O)[O-])ccc1N1CCCCC1)N1CCc2ccccc21 | 42 | 7 | 81* | -3 | -7 | 3
CCN(CC1CCCO1)C(=O)CCc1nnc(Cc2ccc3c(c2)OCO3)o1 (configuration not stated) | -12 | 82* | -11 | 2 | -18 | 6
CC(=O)c1ccc(Nc2nc(=O)c3cccnc3s2)cc1 | 4 | 7 | -124 | 1 | -85 | 3
O=C(CNS(=O)(=O)c1cccs1)NCCc1ccc(Cl)cc1 | x | x | -10 | 5 | -1 | x
O=C(Cn1ccc2ccccc2c1=O)NCC(=O)N1CCCCC1 | x | x | 13 | -4 | -32 | x
CCOC(=O)C1CCCN(C(=O)c2ccc3c(=O)n(Cc4ccccc4OC)c(=S)[nH]c3c2)C1 (configuration not stated) | x | x | -2 | 1 | -24 | x
Cc1ccc(CSc2nnc(-c3ccc4c(c3)OCO4)o2)cc1 | -11 | 2 | -10 | -1 | 2 | -2
Cc1cc(CNC(=O)c2cccc(OC3CCN(S(=O)(=O)N(C)C)CC3)c2)on1 | x | x | -139 | 0 | -171 | x
